# Bioassay records deposited in PubChem BioAssay by National Center for Advancing Translational Sciences (NCATS).
# Rows were chosen to be rich in hits. Some 2.1% of all compounds tested hit in one or more screens of this group.
# TDP-43 yeast inh: qHTS of TDP-43 Inhibitors; actives 1.8% (n = 410,000); TDP-43 expressing yeast growth rescue, BacTiter-Glo, 24 h; Potency, µM (series often up to 46.1 µM), without a hit: at the highest dose growth rescue (activation), most hits filed as activators; note: % of control where 0% means no effect; nearly all actives have a fitted effect of over 50% in size
#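 Yeast expressing TDP-43 (pregrown in raffinose, seeded at OD600=0.02 in galactose medium) exposed to compounds 24 hr at 30 deg C. Growth read by BacTiter-Glo luminescence; rescue of toxicity appears as increased signal.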
# Abeta rescue: qHTS for compounds that reverse cellular toxicity of Amyloid beta (A-beta) peptide in yeast: Primary Screen; yeast expressing A-beta42, growth rescue, OD600, 48 h; response scale: 0% DMSO, 100% iron-clioquinol control; Potency, µM (highest dose often 46.1 µM), actives largely listed as activators; actives 0.063% (n = 410,000); AID 1347071, 2019; note: nearly all actives have a fitted effect of over 55% in size
#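 Yeast growth medium received pinned compounds, then yeast cells expressing toxic A-beta were added; plates incubated at 30 C for 48 hr. Growth read as absorbance at 600 nm, normalized to DMSO and equimolar FeCl3 plus clioquinol controls.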
# FUS suppressor: qHTS for Suppressors of FUS Proteinopathy: Primary screen using FUS-linked yeast assay; AID 1347120, 2019; S. cerevisiae FUS-expressing, growth rescue, OD600, 24 h; actives 0.24% (n = 390,000); Potency, µM (series often up to 76.6 µM), usual class: activators;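 note: plate controls were DMSO vehicle for no effect and reference control for full effect; nearly all actives have a fitted effect of over 55% in size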
#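 Quantitative HTS measuring growth restoration of FUS-toxic yeast. Galactose-induced cells (OD 0.005) were exposed 24hr at 30C to compounds at several concentrations, then absorbance at 600 nm was recorded.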
# aSyn yeast inh: qHTS of alpha-syn Inhibitors; Yeast expressing alpha-synuclein, growth rescue, BacTiter-Glo, 24 h; Potency, µM (highest dose often 46.1 µM), without a hit: top-dose growth rescue (activation), hits mostly activators; actives 0.14% (n = 370,000); AID 652106, 2013; note: % of control where 0% means no effect; nearly all actives have a fitted effect of over 65% in size
#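 Readout is rescue of growth in alpha-synuclein-expressing yeast, so inhibitors of toxicity appear as activators. Growth after 24 hr at 30 deg C in galactose medium is quantified by luminescence.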
# The depositor's hits bear a star; i = inactive; ? = inconclusive; · = no result given; [ ] = another dose, or the depositor's remark. Calls come from the whole dose curve; as a rule, active = well fitted curve in the direction sought with a large enough effect; inconclusive = small, poorly fitted or top-dose-only effect, or another doubt; inactive = no such curve, though single readings can be large; an effect the other way counts as inactive or inconclusive. Potency is the fitted concentration of half-maximal effect.
SMILES,TDP-43 yeast inh,Abeta rescue,FUS suppressor,aSyn yeast inh
Cc1ccc(C)c(S(=O)(=O)N2CCN(C(=O)CSc3ccccc3F)CC2)c1,27.7%,i,i,28.4%
O=C(Nc1ccccc1C(=O)NCCc1ccc(O)cc1)c1ccco1,-4.0%,i,i,0.8%
CCOC(=O)c1cnc2ccc(OCC)cc2c1N1CCN(c2cccc(Cl)c2)CC1,20µM*,i,?,·
Cc1cc(F)ccc1C(O)c1ncc(-c2ccccc2C(F)(F)F)[nH]1 (stereo not drawn),6.6%,i,i,4.1%
CCCCCn1c(CN2CCN(c3cccc(Cl)c3)CC2)nc2c1c(=O)n(C)c(=O)n2C,?,i,?,-3.1%
O=C(NCCCCO)c1c(-c2ccccc2)oc2c1C(OCCCCCO)CCC2 (stereo not drawn),12.4%,i,i,-2.4%
COc1cccc(CNC(=O)Cn2cccc2C(=O)c2ccccc2)c1,20.1%,i,i,·
COc1ccc(/C=C/C(=O)N2CCCc3ccccc32)cc1,20µM*,i,·,-1.0%
COc1ccccc1[C@H]1C(c2cccc(Cl)c2)=NN(c2ccccc2)[C@@H]1CO,20µM*,i,?,-1.2%
O=S(=O)(Cc1cc(Cl)nc(-c2ccccc2)n1)c1ccccc1,-9.6%,i,i,-8.1%
Cc1cccc(CNC(=O)Cc2csc3ccccc23)c1,?,i,i,20µM*
Cc1csc(Nc2ccc(Cl)cc2)n1,15.8µM*,?,i,-7.0%
COc1ccc(/C=C(\C#N)c2nc3ccccc3n2C)c(OC)c1,20µM*,i,i,·
CCc1ccc(-n2c(C)nc3cc(C(=O)NCCc4ccccc4)ccc32)cc1,16.0%,i,?,·
O=C(NC(=S)Nc1ccccc1)c1csnn1,27.5%,i,i,-27.9%
COCCCN(C(C)=O)c1nc(-c2ccc(OC)cc2)cs1,11.2µM*,i,i,-6.1%
Cc1nc(Nc2nc3c(c(=O)[nH]2)CCC3)nc2ccccc12,14.1µM*,i,i,11.2µM*
COCCNC(=S)N/N=C/c1c2ccccc2cc2ccccc12,?,?,i,14.8%
CNc1cncc(-c2ccc(OC)c(OC)c2)n1,-46.9%,i,i,7.94µM*
COCCNC(=O)[C@@H]1CSC2c3ccc(OC)c(OC)c3C(=O)N21 (stereo partly drawn),2.82µM*,i,i,-4.2%
CN(C)c1cccc(C(=O)N2CCCC(CCC(=O)NCc3ccccc3F)C2)c1 (stereo not drawn),5.2%,i,i,1.1%
COc1ccc(NC(=O)N2CCCc3ccccc32)cc1,16.3%,i,i,-0.8%
CCOC(=O)[C@@]12CCC3=C1N(CCC3)C(=O)[C@H](CC(=O)NCCC(C)C)C2,·,·,i,·
Cc1nc2c(OCc3cc(Cl)cc(Cl)c3)cccn2c1N(C)C(=O)CCC1CCCC1,35.5µM*,i,?,-44.2%
CCNC(=S)Nc1ccc2c(c1)oc1ccccc12,?,10µM*,i,-14.4%
SMILES,TDP-43 yeast inh,Abeta rescue,FUS suppressor,aSyn yeast inh
Nc1c2c(nc3sc4c(c13)CCCC4)-c1ccccc1CC2,2.51µM*,i,i,-6.6%
COc1cc2c(cc1[N+](=O)[O-])-c1ccc([N+](=O)[O-])cc1C2=NO,10µM*,i,i,2.5%
O=C(Nc1nc(-c2ccc(Cl)cc2)cs1)C1=COCCO1,?,i,i,-9.0%
COC(=O)C1=C(O)CSC1=Nc1ccc(C)cc1,15.8µM*,i,·,9.1%
COc1cccc(-c2cnc3c(NC=O)cc(-c4ccccc4)cn23)c1,?,i,i,-3.1%
O=C(COc1ccccc1)NCC1COc2ccccc2O1 (stereo not drawn),8.9%,i,i,8.1%
c1ccc2[nH]c(CNc3nc(N4CCOCC4)nc4c3ncn4-c3ccsc3)nc2c1,·,·,i,·
Clc1cccc(-c2nc3ccc(Cl)cn3c2Cc2ccccc2)c1,15.8µM*,i,i,19.4%
C=CCC[C@@H](CCCCC)OC(=O)/C=C/[C@H](O)[C@@H](O)C[C@H](O)CC=C,27.9%,i,?,20µM*
Cc1ccc(S(=O)(=O)n2c(=O)oc3ccccc32)cc1,8.91µM*,i,i,11.2%
CCS(=O)(=O)c1nc2ccccc2n1Cc1ccccc1Cl,15.8µM*,i,i,-4.2%
COc1cc(CN2C(=O)C(CCc3ccccc3)ON=C2c2cnccn2)cc(OC)c1 (stereo not drawn),35.5µM*,i,i,1.0%
Cc1cccc2sc(N3CCN(C(=O)CS(=O)(=O)c4ccc(F)cc4)CC3)nc12,12.6µM*,i,i,·
C[C@H](CO)N1C[C@H](C)[C@@H](CN(C)Cc2ccc(-c3ccccc3)cc2)Oc2c(NS(=O)(=O)c3ccccc3)cccc2C1=O,10.7%,i,22.4µM*,17.0%
COc1ccc(-c2cc(C(C)=O)c(C)n2CCC(=O)Nc2ccc(C(F)(F)F)cc2)cc1,15.6%,i,i,·
COc1ccc(-c2csc(Nc3ccccc3)n2)cc1,10µM*,?,i,-26.9%
O=C(Nc1nnc(-c2cccs2)o1)c1cccc(F)c1,12.6µM*,11.2µM*,i,28.6%
CCOc1ccc(S(=O)(=O)Nc2nc3ccccc3nc2N2CCN(C)CC2)cc1,11.9%,i,i,0.2%
Cc1ccc(C)c(CNC(=O)c2sc3ncnc(N(C)C4CCCCC4)c3c2C)c1,22.4µM*,i,i,·
CCN1CNC(=S)N(C(C)c2ccccc2)C1 (stereo not drawn),-14.1%,i,i,-0.9%
Cc1cccc2sc(NNC(=O)c3ccc(S(=O)(=O)N4CCCC(C)C4)cc3)nc12 (stereo not drawn),5.62µM*,i,?,11.1%
Cc1ccc(S(=O)(=O)N2CCOCC2)cc1C(=O)Nc1ccccc1C(=O)O,22.3%,i,i,·
O=C(Nc1ccc(-c2ccc3nncn3n2)cc1)c1ccc(Br)o1,-5.2%,i,i,6.0%
CCN(CC)C(=O)[C@H]1CC(CC(=O)NCCC2=CCCCC2)C(=O)N2CCc3c([nH]c4ccc(OC)cc34)[C@]12C (stereo partly drawn),7.5%,i,i,12.0%
Cc1cc(O)c2c(-c3ccccc3)cc(=O)oc2c1,?,i,i,-17.7%
CCOc1ccc(C(=O)N2CCC(c3nc(-c4ccc(S(=O)(=O)N5CCCC5)cc4)no3)CC2)cc1,16.1%,i,i,·
CCC1CCc2sc(C(=O)N(C)CC(=O)Nc3cccc(OC)c3)cc2C1 (stereo not drawn),8.1%,i,·,0.4%
Cc1ccc(-c2ccc(CCC(=O)O)n2C(C)C)cc1,35.5µM*,i,i,1.8%
CC(C)c1ccc(NC(=O)CS(=O)(=O)c2cccc3nsnc23)cc1,25.1µM*,i,i,?
O=C(Nc1nc2cc3c(cc2s1)OCO3)C1CCCCC1,7.5%,i,i,-4.1%
